# Laboratory results taken from PubChem BioAssay AID488890 (Southern Research Specialized Biocontainment Screening …, 2010).
# Out of some 320,000 compounds screened, about 1,300 (0.41%) were called active. About 3% were inconclusive and are not listed. The rule behind the calls is not given here. Only a sample is shown. Measured potencies and affinities stand elsewhere.
# Test: growth inhibition of non-replicating M. tuberculosis (AID 488890);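 note: plate controls were DMSO cells for no effect and high antibiotic wells for full effect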
# Settings: Mycobacterium tuberculosis non-replicating, at 25 µM, stronger effect = higher value
row,SMILES,inhibition
1,O=c1oc(-c2ccco2)nc2ccccc12,28.8%
2,COc1cc(OC)cc(-c2cc3ccccc3c(=O)o2)c1,9.55%
3,Cc1c2cnn(CC(=O)Nc3c(F)c(F)cc(F)c3F)c(=O)c2c(C)n1Cc1ccccc1F,0.29%
4,CN(C)C(CNC(=O)CCOc1ccccc1)c1ccco1 (centres undefined),13.7%
5,Fc1ccccc1CSc1nc2ncccc2[nH]1,23.3%
6,Cc1cc(=O)[nH]c(SC/C=C/c2ccccc2)n1,69.8%
7,Cn1c(C(=O)N[C@@H](Cc2ccccc2)C(=O)O)cc2cc(F)ccc21,-8.03%
8,Cc1ccc(N2C(=O)NC(NC(=O)C(C)(C)C)(C(F)(F)F)C2=O)cc1C (centres undefined),-24.4%
9,Cc1cc(C)n(-c2nc(NCC(C)O)c3c4c(sc3n2)CCCC4)n1 (centres undefined),79.3%
10,Cc1cc(C)n(-c2nc(SCC(=O)O)c3c4c(sc3n2)COC(C)(C)C4)n1,78.8%
11,Cc1cc(C)n(-c2nc(SCCN(C)C)c3c4c(sc3n2)COC(C)(C)C4)n1,65.5%
12,Cc1cc(C)n(-c2nc(NCCCN(C)C)c3c4c(sc3n2)CCCC4)n1,75.9%
13,O=C1CCCN1CC(O)CS(=O)(=O)Cc1ccccc1 (centres undefined),-12.3%
14,COc1ccc(C2C(C(C)=O)=C(C)Nc3ncnn32)c(OC)c1OC (centres undefined),-4.13%
15,Cc1cccn2c(NC(=O)c3cccs3)c(-c3ccccc3)nc12,-0.63%
16,Cc1nnc(-c2ccccc2)nc1N(C)C,21.8%
17,c1ccc(-c2nnc(-c3ccccn3)c(-c3ccccn3)n2)nc1,10.5%
18,COc1cc(CNc2ccc3[nH]c(=O)[nH]c3c2)ccc1OCc1ccc(Cl)cc1,32.9%
19,CC(=O)c1ccc(OC(=O)c2ccc(Br)o2)cc1,79.1%
20,CCc1ccc(C(=O)COC(=O)CNC(=O)c2ccc(Br)o2)cc1,43.3%
21,Cc1ccc(CC(=O)N2CCN(C)CC2)cc1,-6.84%
22,CNc1c([N+](=O)[O-])cnn1-c1ccccc1Cl,10.6%
23,Cc1ccccc1-c1cnn(-c2cccc([N+](=O)[O-])c2)c1N,14.7%
24,O=C(CSc1n[nH]c(=O)n1-c1cccnc1)Nc1ccccc1Cl,-0.8%
25,O=C(Nc1ccccc1N1CCOCC1)C1=NN(c2c(F)c(F)cc(F)c2F)C(=O)CC1,-3.73%

row,SMILES,inhibition
1,N#Cc1ccsc1NC(=O)c1cccc([N+](=O)[O-])c1,2.42%
2,O=C(Nc1nccs1)c1ccc(Cl)c([N+](=O)[O-])c1,-5.17%
3,COC(=O)c1ccccc1S(=O)(=O)N1CCC(C(=O)NCC2CCCO2)CC1 (centres undefined),-9.14%
4,CN(C(=O)COC(=O)c1cc(NS(=O)(=O)c2cc([N+](=O)[O-])ccc2Cl)ccc1O)C1CCCCC1,35.1%
5,CN(C(=O)COC(=O)c1ccc(Cl)cc1N)C1CCCCC1,24.6%
6,CCN(CC)c1ccc(-c2nnc(SCC(=O)Nc3ccccc3C#N)n2-c2ccccc2)cc1,41%
7,CC1(C)CC(=O)C2=C(C1)OC(N)=C(C#N)C2Cc1ccccc1 (centres undefined),25%
8,CC1(C)CC(=O)C2=C(C1)OC(N)=C(C#N)C2c1ccccc1 (centres undefined),24.7%
9,Cc1cc2oc(=O)cc(CN3CCc4ccccc43)c2cc1Cl,-0.24%
10,COc1ccc(CCn2c(N)cc(=O)[nH]c2=S)cc1OC,10.4%
11,CCOc1ccc(CCNC(=O)CCn2nc(C)c3c(C)n(-c4ccccc4)nc3c2=O)cc1,-11.8%
12,O=C(OCc1cnc(Cl)s1)c1ccccc1Cl,56.8%
13,O=C(OCc1cncs1)c1ccccc1Cl,32.7%
14,CCOC(=O)CSc1nnc(CNC(=O)c2cccs2)n1-c1cccc(C)c1,33%
15,C[C@@H]1CCCCCCCCC(=O)OCCN(C(=O)OC(C)(C)C)[C@H](C)CCCCCCCCC(=O)OCCN(C(=O)OC(C)(C)C)[C@H](C)CCCCCCCCC(=O)OCCN(C(=O)OC(C)(C)C)[C@H](C)CCCCCCCCC(=O)OCCN1C(=O)OC(C)(C)C,-3.81%
16,Clc1ccc(CSc2nnc(-c3cccnc3)o2)cc1,47.9%
17,Brc1ccc(CSc2nnc(-c3cccnc3)o2)cc1,-15.4%
18,O=[N+]([O-])c1cccc(-c2nnc(SCc3cccnc3)o2)c1,43.9%
19,O=[N+]([O-])c1ccc(CSc2nnc(-c3cnccn3)o2)cc1,66.9%
20,Cc1cc(C(=O)Nc2ccccc2C)on1,-6.92%
21,CCCC(=O)Nc1ccc(C(=O)/C=C/c2ccc(SC)cc2)cc1,42.6%
22,COc1cc2c(cc1OC)C(c1cc3cccc(C)c3[nH]c1=O)N(C(=O)c1ccco1)CC2 (centres undefined),30.4%
23,COc1ccc(NC(=S)NCc2ccc(F)cc2)c(OC)c1,14.9%
24,CC1CCN(C(=O)CN(CCc2ccccc2)S(C)(=O)=O)CC1,-0.19%
25,O=C(O)CCN1C(=O)/C(=C\c2ccncc2)SC1=S,38.8%

row,SMILES,inhibition
1,O=C(O)CCCN1C(=O)/C(=C/c2ccncc2)SC1=S,65%
2,Cn1c(CNC(=O)CNS(=O)(=O)c2ccccc2)cc(=O)n(C)c1=O,-2.98%
3,CCCCn1c(N)c(N(CC)C(=O)CCc2ccccc2)c(=O)[nH]c1=O,9.68%
4,O=C(c1cccc2ccccc12)N1CCCCC1,-8.51%
5,O=C(c1cccc(F)c1F)N1CCCC1,-8.96%
6,CCOP(=O)(OCC)C(NC(=O)C(F)(F)F)c1ccccc1 (centres undefined),3.99%
7,CCOc1ccc(C(=O)CC(=O)C(=O)NCCc2ccc(OC)c(OC)c2)cc1,31.3%
8,COc1ccc(S(=O)(=O)CCC(=O)NCCc2cccc(C)c2)cc1,-8.54%
9,Cc1nc2cc(NS(=O)(=O)c3ccccc3F)ccc2s1,3.43%
10,COc1ccccc1Oc1cc(-n2nc(C)cc2C)ncn1,30%
11,CCOC(=O)c1cnc(Nc2nc3ccccc3o2)nc1CSC(=S)N(CC)CC,28.1%
12,CCOC(=O)c1cnc(Nc2nc3ccccc3o2)nc1CSc1ncccn1,1.64%
13,CCn1ncc(C(=O)Nc2ccc(F)cc2)c1C,-7.3%
14,O=C(CCn1c(=S)[nH]c2ccccc2c1=O)Nc1cccc(Cl)c1,-2.2%
15,COc1ccccc1OCC(O)Cn1c(=N)n(Cc2ccccc2)c2ccccc21 (centres undefined),45%
16,N=c1n(Cc2ccccc2)c2ccccc2n1CC(O)COc1ccccc1 (centres undefined),70.8%
17,CC(=O)Nc1ccc(OCC(O)Cn2nc(C)c(C(C)=O)c2C)cc1 (centres undefined),-9.63%
18,COc1ccc(C(=O)C2CCCN(C(=O)c3c4c(nn3C)CCCC4)C2)cc1F (centres undefined),-19.7%
19,CCOC(=O)c1ccc(NC(=O)C2C3C=CC(O3)C2C(=O)O)cc1 (centres undefined),20.5%
20,COC(=O)Cc1ccc(NC(=O)c2ccc(Br)o2)cc1,72.6%
21,O=C(Nc1ccc2c(c1)Cc1ccccc1-2)c1ccc(Br)o1,53.9%
22,CCN(CC)c1ccc(NC(=O)c2ccc(Br)o2)cc1,52.8%
23,Cc1ccc(C(=O)Nc2ccc3c(c2)CCC3)o1,79.8%
24,COC(=O)c1ccc(NC(=O)C2C3C=CC(O3)C2C(=O)O)cc1 (centres undefined),5.13%
